From PubChem BioAssay AID1851 (National Center for Advancing Translational Sciences (NCATS), 2009)
Where “and” joins values, the source holds several entries; their conditions need not be identical. Equal values may be shown once. Among all 16,000 compounds or so, about 2,600 (16%) were called active. Roughly 20% stayed inconclusive and do not appear here. These entries were drawn from the full list. Unmarked numbers belong to inactive results. The call rests on the fitted dose curve; in most records, active means well fitted curve in the direction sought with a large enough effect; inconclusive means small, poorly fitted or top-dose-only effect, or effect the other way; inactive means no such curve, though single readings can be large or run the other way.

Target: Cytochrome P450 2D6 (Homo sapiens) (UniProt P10635)
Sequence (P10635 whole entry, looked up): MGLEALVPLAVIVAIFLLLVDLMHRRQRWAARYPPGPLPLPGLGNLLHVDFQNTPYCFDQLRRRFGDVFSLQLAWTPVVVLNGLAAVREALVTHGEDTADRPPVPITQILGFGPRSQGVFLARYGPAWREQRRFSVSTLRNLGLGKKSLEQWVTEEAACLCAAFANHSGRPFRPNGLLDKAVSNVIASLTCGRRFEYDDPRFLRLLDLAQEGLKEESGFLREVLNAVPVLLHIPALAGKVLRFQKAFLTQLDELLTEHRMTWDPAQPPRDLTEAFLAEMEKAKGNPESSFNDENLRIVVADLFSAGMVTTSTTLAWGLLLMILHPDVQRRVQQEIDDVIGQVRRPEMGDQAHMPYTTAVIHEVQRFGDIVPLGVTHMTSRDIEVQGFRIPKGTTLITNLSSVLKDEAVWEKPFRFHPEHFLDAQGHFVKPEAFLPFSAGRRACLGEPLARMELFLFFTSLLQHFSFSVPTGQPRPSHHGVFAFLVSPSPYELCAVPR
Experiment: Cytochrome panel assay with activity outcomes
Conditions: recombinant CYP, pro-luciferin dealkylation, luminescence, p450-cyp2d6; series mostly up to 57.1 µM
On the % scale 0 is the no-effect control and ±100 the full control effect.

SMILES | AC50 | activity, negative = inhibition
COc1ncc2ncc(=O)n(Cc3cccs3)c2n1 | inactive | –
COc1ccc(C2=NOC(C(=O)NCc3ccco3)C2)cc1OC (centres undefined) | inactive | –
COC(=O)N1CCC2(CC1)CN(C(=O)Nc1cccc(C#N)c1)C2 | inactive | –
O=S(=O)(c1ccc(Br)cc1)N1CCN(S(=O)(=O)c2ccc(Br)cc2)CC1 | – | -1.87% [at 11.4 µM]
Cn1c(=O)c(CCc2ccccc2)nc2cncnc21 | inactive | –
CC(=O)NC(C)C(c1cccs1)N1CCN(c2ccccc2)CC1 (centres undefined) | inactive | –
Cc1cc(N2CCOCC2)ccc1/C=C1\SC(=O)N(C(C)C)C1=O | inactive | –
CCO/C(C)=N/n1c2nc3ccccc3nc2c2c(=O)n(CC(C)C)c(C)nc21 | inactive | –
O=C(Nc1cccc(OC(=O)c2cccnc2)c1)c1cccnc1 | inactive | –
COc1ccc(CN2C(=O)CN(C3CCCCCC3)C(=O)C2c2ccc(OC)c(OC)c2)cc1 (centres undefined) | inactive | –
Fc1ccc(CN(C2=NCCN2)c2c(Cl)cccc2Cl)cc1 | 1.26 µM (active) | –
CCOC(=O)C1(N(CC)CC)Sc2cc(C)ccc2NC1=O (centres undefined) | inactive | –
O=C(Cc1c[nH]c2ccccc12)OCC(=O)c1ccccc1 | inactive | –
C[C@@H]1C[C@H]2[C@H]3C[C@@H](F)C4=CC(=O)C=C[C@]4(C)[C@@]3(Cl)[C@@H](O)C[C@@]2(C)[C@@H]1C(=O)COC(=O)C(C)(C)C | inactive | –
N#Cc1ccc(CN2CCC3(CC2)CCN(C(=O)c2ccncc2)CC3)cc1 | 6.31 µM (active) | –
Cc1nn(C(C)(C)C)c(OC(=O)c2ccco2)c1Sc1ccccc1 | inactive | –
CN(C)C(=O)c1ccc(-c2ccc3ncnc(N4CCC(C(=O)O)CC4)c3c2)cc1 | inactive | –
CN(Cc1ccco1)c1ccnc(-c2ccoc2)n1 | inactive | –
O=C(Nc1ccc(F)cc1)c1ccc(-n2ccnc2)nc1 | 0.178 µM (active) | –
CCNc1ncc2nc(CCc3ccccc3)c(=O)n(-c3ccccc3)c2n1 | 0.1 µM (active) | –
CCN1C(=O)[C@H]2[C@H]3[C@H](O)[C@H](O)C/C(=N/OC[C@@H](O)COCc4ccco4)[C@H]3CC[C@@H]2C1=O | – | -6.12% [at 11.4 µM]
CCCC(=O)Nc1nnc(Cc2ccccc2)s1 | inactive | –
O=C(c1cc(C(F)(F)F)cc(C(F)(F)F)c1)N1CCC2(CC1)CN(Cc1ccccc1)C2 | inactive | –
Cn1cccc1C(=O)N1CCC2(CC1)CCN(c1cccc(-c3ccccc3)c1)CC2 | inactive | –

SMILES | AC50 | activity, negative = inhibition
Cn1cccc1C(=O)N1CCC2(CC1)CN(Cc1ccc(C#N)cc1)C2 | inactive | –
CCCC(=O)N1CCN(c2ccc(NC(=O)c3ccc(OCC)c([N+](=O)[O-])c3)cc2)CC1 | inactive | –
C=C(CC)C(=O)c1ccc(OCC(=O)O)c(Cl)c1Cl | inactive | –
CCC(C)NC(=O)C1c2cc(OC)c(OC)cc2C(=O)N(C)C1c1cccs1 (centres undefined) | inactive | –
Cc1cnc(CNc2ncncc2-c2ccccc2C(F)(F)F)cn1 | inactive | –
C[C@@H](CNC(N)=O)NC(N)=O | – | -3.67% [at 11.4 µM]
O=C(O)c1ccc2c3c1cccc3c(=O)n1c3ccccc3nc21 | 15.8 µM (active) | –
Cc1cn2c(-c3ccncc3)nnc2s1 | inactive | –
CCOc1nc(N2CCCCC2)nc(-n2cc(-c3ccccc3)nn2)n1 | inactive | –
NC(N)=N/N=C\c1ccc(C2CCNCC2)cc1 | – | -11% [at 11.4 µM]
COc1ccc2nc(/N=C\N(C)C)sc2c1 | inactive | –
CN1CCN(c2ncncc2-c2ccccc2Cl)CC1 | 12.6 µM (active) | –
C=CCNc1nc(Cl)nc(Nc2ccc(OC)cc2)n1 | inactive | –
CC(C)N(CC(=O)O)CC(=O)O | – | 12.3% [at 11.4 µM]
CN1CCN(c2ncc3ncc(=O)n(C[C@H]4CCCO4)c3n2)CC1 | inactive | –
Cc1nc(SCC(=O)Nc2ccc(N3CCOCC3)cc2)nc(C)c1C | inactive | –
O=[N+]([O-])c1cccc2c[nH]nc12 | inactive | –
Cc1ncc2c(c1O)COP(=O)(O)OC2 | 1 µM (active) | –
CC(C)(CNC(=O)c1ccc([N+](=O)[O-])c(Cl)c1)CNC(=O)c1ccc([N+](=O)[O-])c(Cl)c1 | 3.16 µM (active) | –
COc1nnc(OC)c2ccccc12 | inactive | –
Cc1ccccc1-c1ccc2ncnc(NCc3cccs3)c2c1 | 10 µM (active) | –
CS(=O)(=O)Nc1cccc(-c2nc(NCc3cccs3)c3ccccc3n2)c1 | 10 µM (active) | –
O=C(OCc1nc2ccccc2[nH]1)C12CC3CC(CC(C3)C1)C2 | 15.8 µM (active) | –
Cc1n[nH]c(=O)n1-c1cccc(C(F)(F)F)c1 | inactive | –

SMILES | AC50 | activity, negative = inhibition
CN(C)S(=O)(=O)c1ccc(C(=O)Nc2ccc(CN3CCCC3)cc2)cc1 | 2.51 µM (active) | –
Cc1ccc(N2C(=O)CSC2c2cccnc2)cc1F (centres undefined) | inactive | –
COC(=O)/C=C\c1cc(O)ccc1O | inactive | –
CC(C)(C)C(=O)NNC(=O)CCCOc1ccc(Cl)cc1Cl | inactive | –
CSc1ccc(NC(=O)Nc2cc(C)ccn2)cc1 | – | -10.4% [at 11.4 µM]
Nc1ccc(S(=O)(=O)Nc2ccccn2)cc1 | inactive | –
C/C(=N/NC(=O)c1cccs1)c1ccc(NC(=O)COc2ccc(Cl)cc2Cl)cc1 | inactive | –
CC(CC(=O)O)CC(=O)Nc1ccc(S(N)(=O)=O)cc1 (centres undefined) | inactive | –
CN(C)CCCN1CC(C(=O)O)CC1=O (centres undefined) | inactive | –
N[C@H](C(=O)O)c1ccc(O)c(C(=O)O)c1 | inactive | –
Cc1cccc(C)c1OC1(c2ccccc2)OC(=O)c2ccccc21 (centres undefined) | inactive | –
Fc1cccc(Cl)c1CSc1ncn[nH]1 | inactive | –
COC(=O)c1c(-c2ccccc2)csc1NC(=O)CSc1ncnc2sc(C)c(C)c12 | inactive | –
CCCN1C[C@H](CSC)C[C@H]2c3cccc4[nH]cc(c34)C[C@@H]21 | 0.1 µM (active) | –
CCc1ccc(NC(=O)CSc2nc3cc(C(=O)OC)ccc3c(=O)n2Cc2ccco2)cc1 | inactive | –
C[C@H]1COC(=O)[C@H](Cc2ccccc2)NC(=O)[C@@H](C)COC(=O)[C@H](Cc2ccccc2)NC1=O | – | 13.8% [at 11.4 µM]
Cc1ccc(-c2noc(CN3CCN(C(c4ccccc4)c4ccccc4)CC3)n2)cc1 | inactive | –
Cc1cc(C)cc(Oc2coc3cc(OC(=O)c4cccs4)ccc3c2=O)c1 | inactive | –
O=C(N[C@@H](c1ccccc1)[C@@H]1C[C@H]1C(=O)O)OCc1ccccc1 | inactive | –
CCC(=O)NC(Nc1sc2c(c1C(=O)OC)CCCC2)(C(F)(F)F)C(F)(F)F | inactive | –
Cc1cccc(CNc2ncncc2-c2ccccc2C(F)(F)F)c1 | 12.6 µM (active) | –
CO[C@H]1COC(=O)C/C=C\[C@@H](C)COC(=O)[C@@H](C)NC(=O)C/C=C\[C@@H]1C | – | 1.11% [at 11.4 µM]
O=C1CSC(c2ccccc2F)N1c1cc(Cl)ccc1O (centres undefined) | 31.6 µM (active) | –
COc1ccccc1NC(=O)c1sc2ncn(Cc3ccccc3C)c(=O)c2c1C | inactive | –

SMILES | AC50 | activity, negative = inhibition
CCN(CC)CCCN(Cc1cc2ccc(C)c(C)c2[nH]c1=O)C(=O)NC1CCCCC1 | inactive | –
Cc1sc(N)c(C(=O)c2cccc(C(F)(F)F)c2)c1C | inactive | –
Cc1noc(C)c1C(=O)N1CCC2(CCCN(Cc3nccs3)C2)CC1 | inactive | –
C[C@@H](C1=C(CCN(C)C)Cc2ccccc21)c1ccccn1 | 12.6 µM (active) | –
COc1ccc(CNc2ncncc2-c2cccc(C#N)c2)c(OC)c1 | 5.01 µM (active) | –
Cc1nc2c(C#N)c(C)[nH]n2c(=O)c1Cc1ccccc1 | inactive | –
COc1ccccc1C(=O)NN1C(=O)C2C3C=CC(O3)C2C1=O (centres undefined) | inactive | –
Cc1ccc(N=Nc2c(N)n(-c3ccccc3)[nH]c2=O)cc1 | inactive | –
O=C(O)C1C2C=CC(C2)C1C(=O)N1CCN(C/C=C/c2ccccc2)CC1 (centres undefined) | inactive | –
CCOc1ccc(NC(=S)N(Cc2ccc(Cl)cc2)Cc2ccco2)cc1 | 7.94 µM (active) | –
C[C@@H](C(=O)NCc1ccc(S(C)(=O)=O)cc1)[C@H]1C[C@]1(C)[C@H](NC(=O)OCc1ccccc1)c1ccccc1 | 0.398 µM (active) | –
Cc1ccc(N=C/C(C(=O)C(F)(F)F)=C(\O)c2cccs2)cc1 | inactive | –
C/C(CCN1CCc2nc(-c3ccccc3)c(-c3ccccc3)cc2C1)=N\O[C@@H](C)c1cc(-c2c(C)cc(C)cc2C)no1 | – | 8.64% [at 11.4 µM]
O=C(/C=C/c1ccccc1)NNC(=O)c1cccnc1 | inactive | –
Cn1c(=O)c2c(ncn2C[C@@H](O)CO)n(C)c1=O | inactive | –
CCCCCCCCC(=O)NCc1cc(OC)c(O)cc1I | 7.94 µM (active) | –
CCCCC[C@H](O)c1cccc(OCc2ccc3ccccc3n2)c1 | inactive | –
COc1c(F)c(F)c(C(=O)O)c(Nc2ccc(C)cc2)c1F | inactive | –
COc1cccc(Cn2c(NCc3cccnc3)nc3c2c(=O)n(C)c(=O)n3C)c1 | inactive | –
O=C(Nc1ccccc1)N1CCC2(CC1)CCN(C(=O)c1cnccn1)CC2 | inactive | –
C[C@@H](c1ccccc1)N1C(=O)[C@H]2[C@@H]3[C@H](O)[C@H](O)CC(=O)[C@H]3CC[C@H]2C1=O | – | 12.3% [at 11.4 µM] and 1.84% [at 11.4 µM]
COc1ccc(-c2nc3cnc(N(C)C)nc3n(CCc3ccccc3)c2=O)cc1 | inactive | –
